Data taken from PubChem BioAssay AID2177 (The Scripps Research Institute Molecular Screening Center, 2009).
Screen size: about 320,000 compounds; about 1,200 (0.38%) were called active. For the sample, actives were picked, then their nearest neighbours and some compounds at random. Unmarked numbers belong to inactive results.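 Rule for the calls: active = inhibition above the screen-wide mean plus 3 SD, limit set per campaign (cut at about 26% in these data); inactive = the rest.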

The compounds below were run against Acyl-protein thioesterase 2 (Homo sapiens) (UniProt O95372) (assay: LYPLA2 inhibitors, primary screen, counter-screen for PME1 inhibitor project, biochemical, fluorescence polarization, FP-Rh probe ABPP (AID 2177;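 note: 0% = LYPLA2 with DMSO and 100% = wells lacking LYPLA2 enzyme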)). Conditions: recombinant LYPLA2, FP-Rh probe fluorescence polarization; at 5.9 µM; active compounds read high.
Chain of Acyl-protein thioesterase 2 (Homo sapiens) (O95372 whole entry, looked up): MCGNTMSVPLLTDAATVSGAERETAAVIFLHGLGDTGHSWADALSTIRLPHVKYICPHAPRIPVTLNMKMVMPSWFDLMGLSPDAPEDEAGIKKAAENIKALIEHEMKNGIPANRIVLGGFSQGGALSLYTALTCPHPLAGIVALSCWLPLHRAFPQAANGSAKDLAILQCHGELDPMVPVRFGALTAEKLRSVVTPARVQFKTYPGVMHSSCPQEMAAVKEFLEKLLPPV

SMILES | inhibition
CC(=O)N1c2ccc(S(=O)(=O)N3CCC(C(=O)NC4CCCCC4C)CC3)cc2CC1C (stereo unspecified) | -1.87%
COc1c(C)c2c(c(O)c1C/C=C(\C)CCC(=O)O)C(=O)OC2 | 1.01%
Cc1ccc(S(=O)(=O)N(C)CC(=O)OCC(=O)N2CC(=O)Nc3ccccc32)cc1 | 2.05%
Cc1ccccc1N1CCN(CCCN2C(=O)C3CCCCN3C2=O)CC1 (stereo unspecified) | -1.82%
CCOC(=O)N1CCN(C(=O)Cc2ccc(-n3c(=S)[nH]c4ccccc4c3=O)cc2)CC1 | 3.58%
COCCn1c(SCC(=O)c2[nH]c(C)c(C(C)=O)c2C)nc2ccccc2c1=O | -1.43%
CC(NCc1cccs1)C(=O)Nc1cc(Cl)cc(Cl)c1 (stereo unspecified) | -2.93%
Cn1nc(C(F)(F)F)c2cc(NC(=O)OCC(C)(C)C)sc21 | -2.17%
O=C(c1ccc(OC2CCN(Cc3ccccn3)CC2)cc1)N1CCCCCC1 | 3.95%
OC(COc1ccc2c(c1)CCC2)CN1CCN(c2cccc(Cl)c2)CC1 (stereo unspecified) | 20.1%
Cc1cccc(OCC(O)CN2CCN(CCN3C(=O)c4cccc5cccc(c45)C3=O)CC2)c1C (stereo unspecified) | 31.6% (active)
CCC(=O)c1ccc(OCC(O)CN2CCN(c3cccc(C(F)(F)F)c3)CC2)cc1 (stereo unspecified) | 64.8% (active)
O=C(CC1SC(N2CCCC2)=NC1=O)Nc1ccc(C(=O)NCCc2ccc(F)cc2)cc1 (stereo unspecified) | 34.5% (active)
COc1ccc(NC(=O)NCCN2CCN(c3ccc(C)cc3)CC2)c(Cl)c1 | -3.78%
O=C(CCl)NNc1cccc(Cl)n1 | -5.01%
COCCOC(=O)c1sc(=S)n(CCOC)c1N | 34.7% (active)
CCC(NC(=O)C1CCCC1)c1ccc(C)cc1 (stereo unspecified) | 0.26%
Cc1ccc(/C=N/NC(=O)C(NC(=O)c2ccccc2)c2n[nH]c(=O)c3ccccc23)cc1 (stereo unspecified) | 40.8% (active)
CCCCCC1CCC(c2nnc(SCC(C)=O)o2)CC1 (stereo unspecified) | 34.9% (active)
COC(=O)c1ccccc1NC(=O)CN(Cc1ccccc1)S(C)(=O)=O | -8.82%
Cn1cc(CNC(=O)c2ccc(OC3CCN(Cc4ccccn4)CC3)cc2)cn1 | 11%
COc1ccccc1N1CCC(N2CCN(CC(C)(C)C)C(CCO)C2)CC1 (stereo unspecified) | -1.78%
c1ccc(CSc2ncnc3c2sc2nc(N4CCOCC4)c4c(c23)CCCC4)cc1 | 1.88%

SMILES | inhibition
C[N+]1(CC(O)COc2ccccc2)CCN(C(=O)c2ccc([N+](=O)[O-])cc2)CC1 (stereo unspecified) | -1.46%
Cc1csc2nc(COC(=O)c3cccc(N(C)C)c3)cc(=O)n12 | 6.85%
Cc1ccccc1N1CCN(CCCOc2ccc3c(C)cc(=O)oc3c2)CC1 | 15.9%
O=C(c1ccc2c(c1)OCO2)N1CCOCC1 | 2.23%
C[C@H](OC(=O)n1ccnc1)[C@@H]1O[C@@]2(C)CCC[C@@H]1O2 | 3.91%
CC(C)C1Nc2c(C(=O)O)cccc2C(Nc2ccccc2C(=O)O)C1(C)C (stereo unspecified) | 1.52%
Cc1nc([N+](=O)[O-])cn1CC(=O)Nc1ccc2c(c1)OCO2 | 27.6% (active)
COc1ccccc1CNC(=O)C1CCN(S(=O)(=O)c2ccc3c(c2)CC(C)N3C(=O)C2CC2)CC1 (stereo unspecified) | 14.5%
Cc1nn2c(=O)cc(COC(=O)c3ccc(NC(=O)C(C)(C)C)cc3)nc2s1 | 31.4% (active)
O=S(=O)(Nc1ccc(Cl)cn1)c1cnc(Cl)c(Br)c1 | 2.67%
Cc1cc(C)c(C#N)c(SCc2[nH]nc3c2C(c2ccccc2)C(C#N)=C(N)O3)n1 (stereo unspecified) | 55.3% (active)
Cc1cc(OCCCCOc2ccc(C#N)cc2)ccc1[N+](=O)[O-] | 19.5%
Cc1ccc(N2CCN(/N=C/c3cccs3)CC2)cc1 | 6.07%
CCN(CC)C(=O)CC1(c2ccccc2OC)CCOC(C(C)C)C1 (stereo unspecified) | 27.5% (active)
N#Cc1c(/N=C/N2CCCC2)oc(-c2ccccc2)c1-c1ccccc1 | 4.8%
CCN(CC)CCCNC(=O)Cn1cnc2sc(C)c(S(=O)(=O)N3CCN(c4ncccn4)CC3)c2c1=O | 4.51%
COc1ccc(CN(C)C(=O)Cc2ccsc2)c(OC)c1OC | 4.71%
COc1ccc(-c2nnc(SC(C)C(=O)NC3CC3)o2)cc1 (stereo unspecified) | 1.72%
CCC(=C/c1sc2ccc3ccccc3c2[n+]1C)/C=C1\Sc2ccc3ccccc3c2N1C | 40.1% (active)
CCCCCc1c(C)nc(N2CCN(Cc3ccc4c(c3)OCO4)CC2)[nH]c1=O | -5.68%
CCNC(=S)N1CCN(C(=O)c2ccco2)CC1 | 2.65%
COc1ccccc1NC(=O)CSc1nnc(CNC(=O)c2ccccc2F)o1 | -2.81%
Cc1ccc(Cl)cc1NC(=O)C1CCCN(c2cnccn2)C1 (stereo unspecified) | -0.03%

SMILES | inhibition
O=C(Nc1ccccc1N1CCOCC1)c1ccncc1 | -4.72%
Cc1ccc(N2CCN(C3=NC(=O)/C(=C\c4cccs4)S3)CC2)cc1 | 51.7% (active)
CC/C(Cc1ccccc1)=N/NC(=O)CCn1nnc2ccccc21 | 9.11%
CCOCCCN(C)C1CCN(C(=O)c2oc3ccccc3c2NC(=O)COc2cccc(C)c2)CC1 | -6.18%
CN(CC(=O)NCCc1ccccc1)S(=O)(=O)c1cnc[nH]1 | -2.19%
O=P(O)(CP(=O)(c1ccccc1)c1ccccc1)c1ccccc1O | -2.71%
CCC(=O)c1ccc(OCC(O)CN2CC(C)OC(C)C2)cc1 (stereo unspecified) | 2.23%
Clc1ccc(C2=CSC3=Nc4cccc5cccc(c45)N23)cc1 | 0.51%
COc1ccc([N+](=O)[O-])cc1C1NN=C(c2cccc3ccccc23)S1 (stereo unspecified) | 7.57%
Cc1cccc(C)c1OCC(O)CN1CCCCC1 (stereo unspecified) | -4.51%
COc1ccc(-c2nc(CS(=O)CC(=O)NCc3ccccn3)c(C)o2)cc1 (stereo unspecified) | 27.8% (active)
O=C1Cc2ccccc2Sc2ccc(Cl)cc21 | -9.53%
CC(C)CNC(=O)C(=O)NCC(c1ccc2c(c1)OCO2)N1CCOCC1 (stereo unspecified) | 6.19%
CC(=O)C12CC(C)=C(C)CC1CC1C3CCC4=CC(=O)CCC4(C)C3CCC12C (stereo unspecified) | -4.85%
CCOC(=O)c1cc(NC(=O)SCC(=O)O)c(C)nc1C | 4.19%
O=C(COc1ccc(NC(=O)c2ccccc2[N+](=O)[O-])cc1)c1ccc(F)cc1 | 43.8% (active)
CC(C(=O)Nc1ccc(O)c(C(=O)O)c1)N1C(=O)/C(=C/c2cccs2)SC1=S (stereo unspecified) | 2.96%
O=C(CN1CCN(C(=O)c2ccco2)CC1)Nc1ccc2c(c1)OCO2 | -2.14%
O=C(CN1C(=O)CSc2ncccc21)N1CCOCC1 | -0.09%
CCC(C)NC(=O)c1ccc(NC(=O)CC2SC(N3CCCCC3)=NC2=O)cc1 (stereo unspecified) | -2.2%
CCOC(=O)CSc1nnc(-c2ccc([N+](=O)[O-])cc2)o1 | -0.42%
CCOc1ccc(N2CC(C(=O)NCCN3C(=O)S/C(=C\c4cccnc4)C3=O)CC2=O)cc1 (stereo unspecified) | 6.19%
c1ccc(-c2ccnc3nc(-n4cccc4)nn23)cc1 | 5.32%

SMILES | inhibition
CC(=O)Nc1cccc(-c2csc(Nc3cccc(C)n3)n2)c1 | 2.92%
O=C(Nc1ccc(N2CCN(C(=O)c3cccs3)CC2)cc1)c1cccnc1Cl | 35.9% (active)
O=C1C2CCCN2C(=O)N1CCCCN1CCN(c2cccc(C(F)(F)F)c2)CC1 (stereo unspecified) | 64.2% (active)
COC(=O)c1ccc(CN2CCCC(C(=O)Nc3cccc(-n4cnnn4)c3)C2)cc1 (stereo unspecified) | 2.89%
O=C(Oc1ccc(Br)cc1)c1cccnc1 | 1.78%
Cc1ccccc1C(=O)N1CCN(c2ccc(NC(=O)c3cccs3)cc2)CC1 | 2.59%
Oc1c(C(c2cccs2)N2CCN(c3ccc(F)cc3)CC2)sc2ncnn12 (stereo unspecified) | -5.69%
O=C(CSc1nnc(-c2ccc([N+](=O)[O-])cc2)o1)Nc1ccccn1 | 0.49%
Cc1ccc(/C=C/C(=O)OCC(=O)Nc2cccnc2Cl)cc1 | 7.22%
COc1cc(S(=O)(=O)N(Cc2cccs2)C2CC2)ccc1-n1cnnn1 | 3.27%
COc1ccc(OC)c(NC(=O)c2cccc(S(=O)(=O)N3CCN(C(C)=O)CC3)c2)c1 | -0.81%
Cc1scc(C(=O)NNC(=S)NCC(C)C)c1C | 8.57%
COc1ccc(C2=NOC3(CC(=O)N(c4ccc(Cl)cc4)C3=O)C2)c(OC)c1 (stereo unspecified) | 7.09%
COc1ccc(C(CC(=O)Nc2ccc(C)cc2)NC(=O)C(F)(F)F)cc1 (stereo unspecified) | -1.1%
O=C(Nc1ccc([N+](=O)[O-])cc1)OCCc1ccccn1 | 1.34%
O=C(c1ccc2c(c1)N(Cc1ccc(F)cc1)C(=O)c1ccccc1S2(=O)=O)N1CCN(c2ccccn2)CC1 | 1.84%
CC1CC(NC(=O)/C(C#N)=C/c2ccc[nH]2)CC(C)(C)C1 (stereo unspecified) | 0.74%
COc1ccc(S(=O)(=O)N2CCOCC2)cc1NC(=O)Cc1c(F)cccc1Cl | -4.41%
COc1ccc(CCNc2nc(-c3cccc(NC(C)=O)c3)cs2)cc1OC | 31.9% (active)
O=C(CNc1ccc(F)cc1F)NC(=O)NCc1ccco1 | -3.47%
O=C(CCCN1C(=O)c2cccc3cccc(c23)C1=O)N1CCN(Cc2ccc3c(c2)OCO3)CC1 | 64.2% (active)
CC(=O)NC12CC3CC(C1)CC(C(=O)N1CCN(C(=O)c4ccco4)CC1)(C3)C2 | 6.61%
